# Screening data from PubChem.
# Insulin prom inh = inhibitors of insulin promoter-driven GFP, primary screen, imaging, TRM-6 cells (human fetal islet line), eGFP reporter, cell count; reporter expression induced with tamoxifen; inhibition, % at 2 µM; 0.9% of 130,000 active; AID 1273, 2008;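 active = inhibition above the mean plus 3 SD, with well images judged a real hit on visual review, cut at about 60% in these data, passing the limit was not always enough; inconclusive = inhibition over the cutoff but images rejected on review; inactive = inhibition not above the cutoff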
# HUVEC tox TNFa = cytotoxicity in TNFa-stimulated HUVEC, primary screen, cytotoxicity control for VCAM1 expression modulator project, imaging, Hoechst nuclei count. AID 848, 2007. HUVEC TNFalpha-stimulated, Hoechst cell count. 0.17% of 93,000 active. cell count reduction, % at 2 µM;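 active = cell count reduction exceeding the screen mean by over 5 SD, scaled to untreated wells per plate, cut at about 78% in these data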;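 also: cells counted after 24 h of TNF alpha exposure following the 1 h pretreatment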
# Phagocytosis inh = inhibitors of macrophage phagocytosis, primary screen, imaging, J774A.1 cells, IgG beads | 0.07% of 110,000 active | J774A.1 macrophage IgG-bead phagocytosis | AID 1029, 2008 | inhibition, % at 5 µM;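 active = inhibition above the mean of the plate negative controls plus 5 SD, cut at about 13% in these data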;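 also: phagocytic index as fraction of beads internalized from green versus red external bead signal; plate controls were DMSO negative control for no effect and cytochalasin-D positive control for full effect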
# VCAM1 TNFa inh = inhibitors of TNFa-induced VCAM1 expression, primary screen, imaging, HUVEC, TNFa stimulus, immunofluorescence; AID 802, 2007; inhibition, % at 2 µM; HUVEC TNFa-induced VCAM-1 immunofluorescence, high-content imaging; 0.48% of 95,000 active;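 active = inhibition above the batch mean plus 3 SD, with images confirmed as a hit by eye, cut at about 37% in these data; inconclusive = inhibition above that limit but hit not confirmed in images; inactive = inhibition not above that limit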;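 also: 0% = TNF-stimulated DMSO wells and 100% = unstimulated control wells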
# F-actin modifier = modifiers of F-actin cytoskeleton organization, primary screen, imaging, HUVEC, phalloidin staining, high-content imaging. HUVEC TNFa F-actin phalloidin imaging. inhibition, % at 2 µM. 0.18% of 91,000 active;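 active = inhibition above the batch mean plus 3 SD and confirmed as a hit by visual image inspection, cut at about 30% in these data, passing the limit was not always enough; inconclusive = above the inhibition threshold but rejected on visual inspection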
# E-sel TNF inh = E-selectin induction blockers in HUVEC – imaging, immunofluorescence, high content, primary screen; HUVEC TNFa-induced E-selectin immunofluorescence; inhibition, % at 2 µM; 0.71% of 120,000 active;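 active = inhibition above the batch mean plus 3 SD, and confirmed as a hit on visual image review, cut at about 43% in these data; inconclusive = passes the inhibition cutoff but fails visual image review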;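 also: 0% = TNF-stimulated DMSO wells and 100% = unstimulated control wells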
# Starred values were filed as active, the others as inactive; i = inactive; ? = inconclusive; . = no result shown. Sampled rows, rich in hits. Any-hit rate of the full collection: about 1.6%.
SMILES,Insulin prom inh,HUVEC tox TNFa,Phagocytosis inh,VCAM1 TNFa inh,F-actin modifier,E-sel TNF inh
CN=C(Nc1cccc(OC)c1)SC1CC(=O)N(c2ccc(C(=O)O)cc2)C1=O (centres undefined),52,.,-11,.,.,.
O=C(NC1(C(F)(F)F)N=C2SCCN2C1=O)c1cccnc1 (centres undefined),13,.,.,.,.,.
O=C(O)CNC(=O)C12CC3CC(CC(Cl)(C3)C1)C2,-21,.,.,.,.,-14
O=C(COC(=O)c1cc(-c2cccs2)nn1-c1ccccc1)Nc1ccc(Cl)c([N+](=O)[O-])c1,-6,.,-5,.,.,.
N#CC(C#N)=C1C=CC=CN1/C(=C\c1ccco1)C(=O)c1ccc(-c2ccccc2)cc1,.,.,-1,.,.,93*
COCCN1C=C(C(=O)OC)C(c2ccc(OC)c(OC)c2)C(C(=O)OC)=C1,71*,-3,0,-14,28,.
COc1ccc(-c2nnc(SCc3ccccc3F)o2)cc1,87*,-1,0,5,-20,7
Cc1ccc(CNCC(O)(c2ccccc2)c2ccc(Cl)cc2)cc1 (centres undefined),0,.,.,.,.,67*
c1ccc(NC2=NCCCCS2)cc1,19,2,.,14,4,54*
N#Cc1cccc(S(=O)(=O)NCC(=O)OCC(=O)c2ccc[nH]2)c1,.,.,.,.,.,-28
CCN(CC)S(=O)(=O)c1ccc(C(=O)NCCc2ccccn2)cc1,47,.,.,.,.,15
CCn1c2ccccc2c2cc(NC(=O)c3cc(OC)c(OC)c(OC)c3)ccc21,32,71,.,95*,-4,38
CCOC(=O)/C(C#N)=C\C1=C(N2CCCC2)CC(C)(CC)OC1 (centres undefined),37,0,.,1,-24,0
O/N=C/c1ccn(-c2ccc(Br)cc2)c1,13,.,.,.,.,-11
COc1ccc(NS(=O)(=O)c2cccc(C(=O)NNC(=O)c3cc(C)oc3C)c2)cc1,2,.,.,.,.,.
CC12CCC(C(=O)N(CSC(=S)N/N=C\c3ccccc3)C1=O)C2(C)C (centres undefined),76*,5,.,8,-14,-9
Cc1cc(SCc2cc(=O)[nH]c3ccccc23)nc2ccccc12,26,34,2,18,-2,64*
O=C(O)c1ccc(CNC(=O)c2ccc(Br)o2)cc1,9,.,-1,.,.,1
O=[N+]([O-])c1ccc(Sc2nc3ccccc3o2)c([N+](=O)[O-])c1,25,35,0,73*,-20,38
Cc1cccc(NC(=O)CC2SC(=O)N(c3ccccc3)C2=O)c1 (centres undefined),36,78*,-2,96*,-35,2
CCOc1ccc2ccccc2c1/C=N/n1cncn1,-5,-29,-5,88*,-16,7
O=C1C2CC=CCC2C(=O)N1c1ccc(N2CCN(c3ccccn3)CC2)c([N+](=O)[O-])c1 (centres undefined),43,.,.,.,.,-2
O=C(NCc1ccco1)c1ccc(C(F)(F)F)cc1,78*,.,.,.,.,.
C=CCSc1nc2ccccc2n1C(=O)/C=C/c1ccc(OC)c(OC)c1,-16,8,.,-8,-1,-7
COc1cccc(CNC(=S)Nc2cc(OC)ccc2OC)c1,35,.,.,.,.,.
SMILES,Insulin prom inh,HUVEC tox TNFa,Phagocytosis inh,VCAM1 TNFa inh,F-actin modifier,E-sel TNF inh
CN(c1ccc(C(=O)Nc2ccccc2C(F)(F)F)cc1)S(C)(=O)=O,0,.,54*,.,.,-11
CCOc1ccccc1N(CC(=O)Nc1ccc2c(c1)OCCO2)S(C)(=O)=O,82*,-35,0,5,4,.
Cc1cc(C)c(OCC(=O)Nc2cccc(NC(=O)c3ccco3)c2)c(Br)c1,-13,.,-1,.,.,-6
CCc1c(C)nc2ncnn2c1N1CCC(C(=O)N2CCN(c3ccc(F)cc3)CC2)CC1,33,-60,0,-19,10,55*
FC(F)(F)c1ccc(Oc2ccc(Cl)cc2Br)nc1,-24,.,.,.,.,.
O=C(CSc1nc2[nH]ncc2c(=O)n1-c1ccc(Cl)c(Cl)c1)NCc1ccccc1Cl,-41,.,.,.,.,1
C/C(=N\OCC(=O)NC12CC3CC(CC(C3)C1)C2)c1cc2ccccc2o1,.,.,7,.,.,.
S=C1NC2=C(CCC/C2=C\c2ccccc2)C(c2ccccc2)N1 (centres undefined),10,.,1,.,.,.
Clc1ccc(-n2ncc3c(NCc4ccc5c(c4)OCO5)ncnc32)cc1,-14,28,0,80*,-15,-21
Cc1cc(C)n2nc(/C(C#N)=C/c3ccccn3)c(C#N)c2n1,-48,.,.,.,.,.
CS(=O)(=O)c1ccc(Cl)c(NC(=O)c2ccc3ccccc3c2)c1,.,.,-4,.,.,64*
CCC(C)[C@@H](NC(=O)OC(C)(C)C)c1nnc(S(=O)(=O)Cc2cccc(C)c2)o1 (some centres undefined),7,-9,-1,42*,28,.
Cn1c(CNc2ccccc2O)nc2ccccc21,.,89*,0,59*,-5,.
S=C(Nc1ccc(Cl)cc1)c1sc(N2CCCCC2)nc1N1CCOCC1,-8,.,-2,.,.,.
CCN(c1ccc(NC(=O)COC(=O)CCC(=O)c2ccc(F)cc2)cc1)C(C)C,-20,-9,-1,-9,6,30
CCn1c2ccccc2n2c(=O)c(=O)n(CC(=O)Nc3ccc(C(C)C)cc3)nc12,.,.,-3,.,.,.
C/C(=N\Nc1nc2ccccc2[nH]1)c1ccc(N2CCOCC2)cc1,75*,.,.,.,.,.
CC(=O)c1cc(F)c(N2CCN(C(=O)c3ccco3)CC2)cc1C,47,5,1,1,-4,-8
O=C(C1=C(O)C(=O)N(c2ncccn2)C1c1ccc(Cl)cc1)c1ccco1 (centres undefined),42,8,.,1,3,-36
CCOC(=O)c1[nH]c2cc(OC)c(OC)cc2c1NC(=O)CN1CCN(c2ccc(OC)cc2)C(C)C1 (centres undefined),67*,-25,0,-30,-3,1
CC(C)(O)C#Cc1ccc(C(=O)N2CCN(c3ccc(Cl)cc3)CC2)cc1,38,.,.,.,.,6
N#Cc1ccsc1NC(=O)CN1CCN(S(=O)(=O)c2ccc3ccccc3c2)CC1,-30,.,-4,.,.,6
O=C(NC(=S)Nc1ccc(S(=O)(=O)Nc2nccs2)cc1)c1cccc(F)c1,74*,.,-8,.,.,.
CC(=O)Nc1ccc(Nc2cc(C)nc3c(-c4ccc(Cl)cc4)c(C)nn23)cc1,.,.,-6,.,.,.
O=C(N/C(=C/c1cccs1)C(=O)N1CCOCC1)c1ccccc1,-7,.,.,.,.,.
Cc1c(NC(=O)c2cnn3cccnc23)c(=O)n(-c2ccccc2)n1C,75*,4,5,10,10,-26
COCCCNC(CC(=O)Nc1ccccc1C(=O)OC)C(=O)O (centres undefined),-7,7,.,-11,2,60*
CCCn1nnnc1SCC(=O)N1CCOCC1,83*,16,0,-6,0,?
CCOC(=O)N1CCC(NC(=O)c2ccc3c(=O)n4c(nc3c2)CCCC4)CC1,.,4,-1,-2,36,64*
O=C(Nc1nnc(SCC(=O)N2CCCCC2)s1)C1CCCCC1,73*,-15,.,2,-3,-11
